High-throughput results from PubChem BioAssay.
In the library only some 19% were active in any assay of this set; here they are far more common.
KB-3-1 tox: kills parental KB-3-1 adenocarcinoma cells. KB-3-1 viability, CellTiter-Glo ATP luminescence, 72 h. Potency, µM (titrated, usually from 46.1 µM), most hits filed as cytotoxic. 400,000 tested, 1.4% active. AID 1347075; also: nearly all actives have a fitted effect of over 60% in size
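Here the drug-naive KB-3-1 line serves as comparator for MDR sub-line selectivity; cells received compound titrations, 72 h at 37 °C, then CellTiter-Glo readout.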
HT1080 IDH1KD tx: kills HT-1080 cells with IDH1 knockdown. HT-1080 IDH1 knockdown viability, ATP luminescence, 48 h. AID 686971. 360,000 tested, 2% active. Potency, µM (top dose mostly 46.1 µM), for inactives: at the highest dose activity, negative = toxicity, hits mostly cytotoxic;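 also: 0% = DMSO wells and -100% = cell-free medium wells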
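HT-1080-IDH1KD cells (IDH1 knocked down), 750/well in RPMI with 5% FBS, treated with compound 48 h at 37 degrees C. Viability by CellTiter-Glo luminescence, normalised to DMSO and no-cell wells; concentration-response curves classed.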
HT1080-NT tox: kills 2HG-producing HT-1080-NT fibrosarcoma cells; Potency, µM (titrated, usually from 46.1 µM), without a hit: top-dose activity, negative = less viability, actives largely listed as cytotoxic; AID 686970; 360,000 tested, 1.6% active; HT-1080-NT fibrosarcoma viability, CellTiter-Glo ATP luminescence, 48 h;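 also: NT is the 2HG producing partner of a matched IDH1 knockdown line; 0% = DMSO-treated cells and -100% = media-only wells without cells; nearly all actives have a fitted effect of over 55% in size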
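Compounds were tested in concentration-response format on HT-1080-NT cells for 48 hours at 37 degrees C. Cell viability came from CellTiter-Glo luminescence; curves were classified by r2, response magnitude and activity.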
DT40 TDP1 no CPT: qHTS for Inhibitors of human tyrosyl-DNA phosphodiesterase 1 (TDP1): qHTS in cells in absence of CPT; DT40 Tdp1-/- hTDP1 cells, no CPT, ATP luminescence, 48 h; Potency, µM (series often up to 46.2 µM), for the others: at the highest dose activity change, negative = growth inhibition, most hits filed as inhibitors; 420,000 tested, 15% active; AID 686978, 2013; also: nearly all actives have a fitted effect of over 55% in size
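Cells were dispensed at 400 per well, compounds added by pin tool, plates incubated ≥48 hr at 37 °C, then CellTiter-Glo added for 30 min at room temperature before luminescence reading. Line: DT40 Tdp1-/- complemented with hTDP1; camptothecin omitted.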
KB-V1 MDR tox: KB-V1 MDR subline cytotoxicity; KB-V1 MDR cells viability, CellTiter-Glo, 72 h; Potency, µM (titrated, usually from 46.1 µM), most hits filed as cytotoxic; 400,000 tested, 3.4% active; AID 1347076; also: nearly all actives have a fitted effect of over 60% in size
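Cytotoxicity via CellTiter-Glo luminescence after 72 h compound exposure at 37 degrees C. Cells: drug-selected KB-V1 line, DMEM phenol-red free plus 10% FBS. Compounds tested at multiple concentrations; normalized data fitted to concentration-effect curves.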
DT40 TDP1 CPT: DT40-hTDP1 cell growth loss with CPT | chicken DT40 Tdp1-/-;hTDP1 cells + 20 nM CPT, ATP luminescence, 48 h | Potency, µM (highest dose often 46.2 µM), for the others: at the top dose activity change, negative = growth inhibition, hits mostly inhibitors | 420,000 tested, 12% active | AID 686979; also: nearly all actives have a fitted effect of over 55% in size
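Chicken DT40 Tdp1-/- cells complemented with human TDP1, 400 cells/well, exposed to compounds plus 20 nM camptothecin for at least 48 h at 37 C; viability read as ATP content by CellTiter-Glo luminescence.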
The depositor's hits bear a star; i = inactive; ? = inconclusive; / = not tested or not shown. Calls follow the shape of the dose curve; as a rule, active = well fitted curve in the direction sought with a large enough effect; inconclusive = small, poorly fitted or top-dose-only effect, or another doubt; inactive = no such curve, though single readings can be large; an effect the other way counts as inactive or inconclusive. Unless noted, % is scaled to controls: 0 for no effect and ±100 for the full control effect; potency is read from the fitted curve at half-maximal effect.

SMILES	KB-3-1 tox	HT1080 IDH1KD tx	HT1080-NT tox	DT40 TDP1 no CPT	KB-V1 MDR tox	DT40 TDP1 CPT
COc1ccc(C(=O)N2CCCCC2c2cc(C(=O)NCc3ccc(F)cc3)no2)cc1 (stereo unspecified)	i	-3.9%	1.9%	?	i	16.4µM*
COc1ccccc1CNC(=O)CSc1ccc(C(=O)Nc2ccccc2OC)cc1[N+](=O)[O-]	i	8.2%	10.7%	9.2µM*	i	9.2µM*
c1ccc(Nc2c(-c3c[nH]c4ccccc34)nc3ccccn23)cc1	i	/	/	11.6µM*	i	14.6µM*
C/C(=N\Nc1ccc2nncn2n1)c1ccco1	i	-3.0%	-3.2%	-0.3%	i	0.8%
CN1CCS/C1=C/C=C1/SC(=S)N(Cc2ccccc2)C1=O	?	-14.4%	0.0%	?	i	?
O=C(Nc1ccccc1Cl)N1CCN(c2ccc3nnc(-c4ccc(F)cc4)n3n2)CC1	i	-9.4%	-1.8%	16.4µM*	i	18.4µM*
CCOC(=O)[C@]12CCC=C1N(Cc1ccco1)C(=O)[C@H](CC(=O)N1CCN(C(=O)c3ccco3)CC1)C2	i	11.9%	13.8%	-16.2%	i	-1.2%
Cc1ccc(-c2c(C#N)c(N)n3c(nc4ccccc43)c2C#N)cc1	13µM*	?	?	16.4µM*	?	20.6µM*
CCOC(=O)/C=C1\SCC(=O)N1CC(=O)Nc1ccc(OC)c(OC)c1	i	13.7%	5.7%	-12.9%	i	-27.1%
O=C(COC(=O)c1cccc(-n2cnnn2)c1)c1ccc(Br)cc1	i	3.5%	10.0%	-8.1%	i	-1.9%
C(#Cc1ccccc1)C[N+]1(CC#Cc2cccc3ccccc23)CCOCC1	?	?	?	4.61µM*	i	6.51µM*
COc1cnc(-c2ccccn2)nc1N(C)c1ccccc1	?	?	?	0.411µM*	?	0.517µM*
Nc1c(Cl)cc(C2=NCCn3nc4ccccc4c32)cc1Cl	6.51µM*	-6.6%	-11.3%	?	20.6µM*	23.1µM*
O=C(NNC(=S)NC(=O)c1ccccc1[N+](=O)[O-])c1ccccc1	i	-28.0%	-16.1%	?	i	?
CCSc1ccccc1C(=O)Nc1ccc(-c2nc3ccccc3s2)c(O)c1	/	/	/	13µM*	/	9.2µM*
CC1CCc2[nH]c3ccc(C(=O)N4CCCC(C(F)(F)F)C4)cc3c2C1 (stereo unspecified)	i	-23.3%	-8.3%	16.4µM*	?	?
O=C(/C=C/c1ccc(F)cc1)NC(=S)Nc1ccccc1O	i	-12.1%	8.2%	18.4µM*	i	?
COc1cc(Cl)c(C)cc1NC(=O)C1CCN(c2nc3ccccc3n3cccc23)CC1	/	/	/	16.4µM*	/	?
COc1ccccc1N1CCN(C(=O)CSc2nc(-c3ccc(C(C)C)cc3)no2)CC1	i	/	/	6.51µM*	i	23.1µM*
Cc1c(NC(=O)c2ccc(OC(C)C)cc2)cccc1-c1nc2ncccc2o1	i	/	/	?	i	?
O=C(c1ccc(CS(=O)(=O)c2cccc(C(F)(F)F)c2)o1)N1CCN(c2ccccn2)CC1	i	-3.9%	0.6%	?	18.4µM*	?
O=c1cc(NCCO)c2ccccc2o1	i	13.9%	0.0%	-0.3%	i	2.0%
CCOC(=O)c1ccc(N(C(=O)c2ccccc2)c2ccccc2)cc1	i	/	/	?	i	-10.4%
O=C(Cn1cc(C(=O)C2CCCCC2)c2ccccc21)Nc1ccccc1Cl	i	/	/	?	?	?
CC(=O)N(O)c1ccc(C=Cc2ccccc2)cc1	?	?	?	0.411µM*	?	2.06µM*
SMILES	KB-3-1 tox	HT1080 IDH1KD tx	HT1080-NT tox	DT40 TDP1 no CPT	KB-V1 MDR tox	DT40 TDP1 CPT
CC(=O)Nc1ccc(S(=O)(=O)N2CCN=C2SCc2ccc(F)cc2)cc1	i	-15.2%	-19.4%	25.9µM*	i	18.4µM*
COc1ccc(-c2cc(C(F)F)n3ncc(C(=O)Nc4c(C)n(C)n(-c5ccccc5)c4=O)c3n2)cc1	i	-3.8%	-6.5%	11.6µM*	i	?
CC1(C(=O)NS(=O)(=O)c2cccc(C#N)c2)CCN1C(=O)C/C=C/c1ccccc1 (stereo unspecified)	i	13.1%	19.5%	-4.6%	i	-1.8%
Cc1ccc(SCCNC(=O)c2ccc([N+](=O)[O-])c(C)c2)cc1	i	4.1%	1.5%	-28.1%	i	-11.8%
Cc1cc(C)c(C)c(S(=O)(=O)N2CCNC(=O)C2)c1C	i	-3.5%	11.0%	1.9%	i	8.9%
O=C(Cc1cccs1)N(Cc1ccco1)C1(C(=O)NC2CCCCC2)CCCCC1	i	12.6%	5.3%	18.4µM*	?	14.6µM*
Cc1cccc(N2CCN(C(=O)COc3ccc4ccc(=O)oc4c3)CC2)c1C	i	2.8%	-21.7%	?	i	?
COc1ccc(-c2cc(C(=O)OC(C)C(=O)Nc3c(C)n(C)n(-c4ccccc4)c3=O)c3ccccc3n2)cc1 (stereo unspecified)	i	3.2%	8.4%	?	i	-26.6%
Cc1cccc(OCCNc2cc(N3CCN(CCO)CC3)ccc2[N+](=O)[O-])c1	i	-9.1%	-3.9%	20.6µM*	18.4µM*	?
CCOc1ccc(C(=O)Nc2cccc3ncccc23)cc1Br	i	-0.4%	-3.8%	-21.2%	i	?
COc1ccccc1NS(=O)(=O)c1cc(C(=O)NCc2ccco2)ccc1C	i	9.9%	1.9%	-9.3%	?	-8.3%
O=C(Nc1cccc(S(=O)(=O)N2CCOCC2)c1)c1c2c(nc3ccccc13)CCC2	i	11.7%	3.8%	-6.1%	i	2.0%
CCCOc1ccc(C(=O)NC(=S)Nc2nc(C)c(C(=O)N(C)C)s2)cc1	i	-19.5%	?	-15.1%	20.6µM*	-24.6%
